L3MBTL1 inh: qHTS Assay for the Inhibitors of L3MBTL1; AlphaScreen L3MBTL1–H3K9me1 peptide binding; Lethal(3)malignant brain tumor-like protein 1 (Homo sapiens), Q9Y468; AID 485360, 2010; 230,000 compounds, 0.66% hits; Potency, µM (series often up to 57.1 µM), for inactives: at the top dose activity, negative = inhibition, most hits filed as inhibitors; further: on the % scale 0 is the no-effect control and ±100 the full control effect; nearly all actives have a fitted effect of over 60% in size
Target sequence (Q9Y468 whole entry, looked up): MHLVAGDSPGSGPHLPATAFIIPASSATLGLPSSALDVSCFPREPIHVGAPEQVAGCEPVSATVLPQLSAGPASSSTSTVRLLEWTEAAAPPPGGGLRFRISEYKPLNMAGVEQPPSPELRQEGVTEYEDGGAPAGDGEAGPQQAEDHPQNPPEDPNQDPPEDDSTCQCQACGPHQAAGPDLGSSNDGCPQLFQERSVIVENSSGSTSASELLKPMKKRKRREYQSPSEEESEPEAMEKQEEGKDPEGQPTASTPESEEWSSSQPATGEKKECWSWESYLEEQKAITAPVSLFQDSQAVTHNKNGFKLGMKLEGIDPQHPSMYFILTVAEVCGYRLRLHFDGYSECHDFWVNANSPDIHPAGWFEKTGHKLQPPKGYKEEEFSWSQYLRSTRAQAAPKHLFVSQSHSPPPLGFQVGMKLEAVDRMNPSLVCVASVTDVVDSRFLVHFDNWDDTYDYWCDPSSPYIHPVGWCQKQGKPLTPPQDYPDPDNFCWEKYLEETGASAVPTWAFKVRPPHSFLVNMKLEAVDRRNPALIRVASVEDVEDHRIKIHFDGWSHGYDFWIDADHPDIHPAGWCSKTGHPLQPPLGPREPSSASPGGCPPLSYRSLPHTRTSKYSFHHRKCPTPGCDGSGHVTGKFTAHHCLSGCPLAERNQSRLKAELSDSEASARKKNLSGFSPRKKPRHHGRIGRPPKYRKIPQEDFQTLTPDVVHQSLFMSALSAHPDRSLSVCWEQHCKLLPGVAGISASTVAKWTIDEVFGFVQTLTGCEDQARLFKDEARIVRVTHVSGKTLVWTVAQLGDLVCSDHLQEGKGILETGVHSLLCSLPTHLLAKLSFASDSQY
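L3MBTL1 50 nM + b-AHA-H3(1-15)K9me1 75 nM, 30 min RT; compound added, 30 min RT; streptavidin donor/Ni-chelate acceptor beads 10 ug/mL each final, 30 min RT dark; AlphaScreen read.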
BAZ2B block: qHTS Assay for Inhibitors of BAZ2B | AlphaScreen BAZ2B-H3K14Ac peptide displacement | 360,000 compounds, 4.4% hits | AID 504333, 2011 | Potency, µM (doses to about 114 µM), for inactives: at the highest dose activity change, negative = inhibition, most hits filed as inhibitors; further: on the % scale 0 is the no-effect control and ±100 the full control effect; nearly all actives have a fitted effect of over 60% in size
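BAZ2B (50 nM) with biotin-H3(5-23)K14Ac peptide (50 nM) in PBS pH 7.4, 0.01% Tween-20, preformed 30 min, then compound 30 min at room temperature; top concentration 110uM. AlphaScreen streptavidin donor/nickel chelate acceptor beads (10 ug/mL final), 20 min dark, signal read.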
G9a inh: qHTS Assay for Inhibitors of Histone Lysine Methyltransferase G9a | Histone-lysine N-methyltransferase EHMT2 (Homo sapiens), Q96KQ7 | G9a H3K9 monomethylation, AlphaScreen, 2 h | Potency, µM (doses to about 102 µM), for the others: top-dose activity, negative = inhibition, hits mostly inhibitors | 350,000 compounds, 8.8% hits | AID 504332, 2011; further: on the % scale 0 is the no-effect control and ±100 the full control effect; nearly all actives have a fitted effect of over 75% in size
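Quantitative HTS format: methyltransferase activity on a biotin-tagged H3K9 peptide is measured by AlphaScreen, using a rabbit anti-monomethyl-H3K9 antibody with streptavidin donor and anti-IgG acceptor beads. Final levels are 20 nM enzyme, 500 nM peptide, 20 uM SAM; 2 h RT.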
HP1b binding inh: HTS for Inhibitors of HP1-beta Chromodomain Interactions with Methylated Histone Tails. AlphaScreen HP1-beta / biotin-H3K9me3 peptide binding. Potency, µM (doses to about 114 µM), without a hit: at the highest dose activity change, negative = inhibition, usual class: inhibitors. AID 540317, 2011. 390,000 compounds, 0.56% hits; further: nearly all actives have a fitted effect of over 70% in size
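AlphaScreen: HP1-beta (50 nM) preformed 30 min with biotin-H3(1-18)K9me3 peptide (50 nM) in PBS pH 7.4, 0.01% Tween-20. Compound added for 30 min at RT, then streptavidin donor/nickel chelate acceptor beads (10 ug/mL) for 30 min.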
Sfp inh: qHTS Assay for Inhibitors of Bacillus subtilis Sfp phosphopantetheinyl transferase (PPTase). Biochemical Sfp PPTase activity, qHTS. Potency, µM, inactives show largest response in the series, negative = inhibition, actives largely listed as inhibitors. AID 1490, 2009. 310,000 compounds, 3.5% hits;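 further: the enzyme is Sfp with the accession as filed and its product quenches rhodamine fluorescence; 0% = enzyme reaction without inhibitor and -100% = no enzyme wells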
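After 15 min at room temperature with compound, 15 nM Sfp received 5 uM rhodamine-CoA plus 12.5 uM BHQ-2-ybbR (50 mM Hepes pH 7.6, 10 mM MgCl2). Rate came from the fluorescence difference over 30 min, ex 525/em 598 nm.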
JMJD2A Tudor: qHTS Assay for Inhibitors of JMJD2A-Tudor Domain. AlphaScreen JMJD2A-Tudor / H3K4me3 peptide binding. Potency, µM (doses to about 114 µM), inactives show at the top dose activity change, negative = inhibition, hits mostly inhibitors. 390,000 compounds, 4.4% hits; further: on the % scale 0 is the no-effect control and ±100 the full control effect; nearly all actives have a fitted effect of over 50% in size
* = called active by the depositor; ? = inconclusive; · = no result given; ! = a repeat was not active; [ ] = dose if it differs, or a comment. This is a sample that favours compounds with a hit; in the whole collection about 12% have one here. The call rests on the fitted dose curve; in most records, active means well fitted curve in the direction sought with a large enough effect; inconclusive means small, poorly fitted or top-dose-only effect, or another doubt; inactive means no such curve, though single readings can be large; an effect the other way counts as inactive or inconclusive. Potency means the concentration at half of the fitted maximal effect.

SMILES	L3MBTL1 inh	BAZ2B block	G9a inh	HP1b binding inh	Sfp inh	JMJD2A Tudor
N#Cc1c(N(CC(=O)O)CC(=O)O)sc(C(=O)O)c1CC(=O)O	·	·	0%[12.7 µM]	·	26%	·
COc1cc(OC)cc(C(=O)Nc2ccc3nc4c(c(Nc5ccc(OC)c(OC)c5)c3c2)CCCC4)c1	·	10µM*	18µM*	?	·	?
Cc1cccc(NC(=O)C(Cc2ccccc2)N2Cc3ccccc3C2=O)c1C (centres undefined)	·	-11%	-24%[59 µM]	37%	·	-15%
CCN(CC)CCn1c(NCc2ccc(C)o2)nc2ccccc21	·	?	50µM*	6%	4%	?
O=c1cc(CO)oc(CN2CCN(Cc3ccccc3)CC2)c1O	·	?	50µM*	11%	9%	?
CCOC(=O)C1=C(Cc2ccc(C)cc2)C(=O)c2ccccc2C1=O	·	22µM*	8.9µM*	·	7.9µM*	·
COc1cc2c(cc1OC)CN(C(=O)c1oc3ccccc3c1C)CC2	·	?	7%	-18%	4%	-32%
O=C(/C=C/c1ccc(Br)o1)Nc1nccs1	?	-15%	45µM*	?	?	32µM*
COc1ccc(C(=O)OCC(=O)N2CCc3ccccc3C2)cc1OC	2%	·	·	24%	·	0%
Cc1cccnc1NC(=O)c1ccc2c(c1)OCO2	-2%	-8%	-3%	18%	·	5%
CC(=O)OCC(=O)c1ccc2ccn(C(C)=O)c2c1	8%	-2%	9%[59 µM]	35%	20%	1%
CC(C)N=C1NN=C(c2ccc(Cl)c(Cl)c2)CS1	·	?	45µM*	-11%	0%	?
CCOC(=O)CSC1=C(C#N)C(=O)NC2(CCCCC2)S1	·	13µM*	32µM*	71µM*	50µM*	45µM*
O=C(O)c1ccccn1	14µM*	2.8µM*	0.56µM*!	27%	25µM*	4µM*
Cc1ccc(NCc2nnc(SCC(=O)O)n2Cc2ccccc2)cc1Cl	-5%	-31%	-31%	31%	19%	-15%
COC(=O)c1cc(NC(=O)c2cccc(C(F)(F)F)c2)c(=O)oc1C	·	-7%	28µM*	44%	?	-5%
O=C(CSc1ccc(-c2cccs2)nn1)N1CCCCCC1	9%	1%	-11%[59 µM]	41%	1%	-1%
CCOCc1nnc(NC(=O)c2cc(Cl)ccc2OC)s1	·	11%	6.3µM*	26%	35µM*	-8%
CC(=O)N1CCN(c2ccc(NCc3ccc(F)cc3)cc2)CC1	-9%	-35%	7.9µM*	6%	40µM*	?
O=C(CC(c1cccs1)N1Cc2ccccc2C1=O)Nc1cccc(F)c1 (centres undefined)	·	-14%	1%[59 µM]	12%	·	-12%
CC(=O)N1CCc2cc(Br)cc(S(=O)(=O)NCc3ccccn3)c21	1%	-31%	?	-8%	4%	79µM*
COCCCn1c(Cc2csc(Nc3ccc(F)cc3)n2)nnc1SCC(N)=O	·	?	?	31%	50µM*	?
Cc1ccc(C)c(NC(=S)N2CCN(c3cccc(C(F)(F)F)c3)CC2)c1	1%	2%	4%[59 µM]	20%	22%	0%
COc1ccccc1CCC(=O)Nc1ccc(S(=O)(=O)Nc2cc(C)nc(C)n2)cc1	0%	6%	50µM*	22%	·	-7%
CCN(CC)CCNc1ncnc2c1sc1nc(N3CCCC3)c3c(c12)CC(C)(C)OC3	-4%	45µM*	?	?	-22%	?
SMILES	L3MBTL1 inh	BAZ2B block	G9a inh	HP1b binding inh	Sfp inh	JMJD2A Tudor
COc1ccc(OC)c(CNC(=O)CN(c2ccc(C)cc2)S(=O)(=O)N(C)C)c1	·	-16%	-6%[59 µM]	24%	·	-21%
COc1cc(/C=C2/SC(=O)N(Cc3ccccc3)C2=O)ccc1OCc1ccncc1	·	-33%	-8%[12.7 µM]	19%	-6%	?
CC(C)OC(=O)c1ccc(NC(=O)c2cccc(-n3cnnn3)c2)cc1	-23%	2%	-32%[2.33 µM]	37%	·	-10%
N#CC1=C(N)Oc2c(ccc3cccnc23)C1c1ccccc1 (centres undefined)	-9%	-28%	6%[59 µM]	21%	9%	-26%
Cc1ccc(-c2cc(C(=O)N3CCN(c4ccc(F)cc4)CC3)c3ccccc3n2)o1	-20%	40µM*	45µM*	-17%	25µM*	56µM*
CCCCOC(=O)C1CCCC(C)N1 (centres undefined)	·	-39%	28µM*	-6%	1%	22µM*
Cn1c(N)c(C(=O)COC(=O)Cc2ccc(Br)cc2)c(=O)n(C)c1=O	0%	·	·	20%	·	-4%
CCOC(=O)C1=C(CSc2nc(-c3ccccc3)ccc2C#N)OC(N)=C(C#N)C1c1ccccc1 (centres undefined)	·	-2%	?	39%	-28%	-12%
Cc1ccc(S(=O)(=O)CCC(=O)Nc2nc(-c3ccccn3)cs2)cc1	-4%	?	15%[12.7 µM]	44%	·	89µM*
Cc1nc2c(C(=O)NCc3ccc4c(c3)OCO4)c[nH]n2c(=O)c1Cl	7%	-33%	7%[59 µM]	9%	45µM*	-15%
CCC(CN(C)C)Oc1cc(NCc2ccccc2)c2ncn(C(C)C)c2c1 (centres undefined)	?	·	·	8%	·	89µM*
CCOc1ccc(C2C(=O)N(C3CCCCC3)CC(=O)N2Cc2ccc(F)cc2)cc1OC (centres undefined)	·	1%	11%[59 µM]	8%	·	-14%
CC(C)Cn1c(=O)c2sccc2n2c(CCCC(=O)Nc3ccc(Cl)cc3)nnc12	·	-12%	-24%[59 µM]	-5%	·	-20%
Cc1ccc(Nc2nnns2)cc1	-1%	-37%	5.6µM*	?	6.3µM*	-23%
CCc1nnc(NC(=O)CS(=O)(=O)Cc2ccccc2)s1	·	3%	-7%	-10%	3%	-1%
COc1ccc(Br)cc1C1Sc2ccccc2NC2=C1C(=O)c1ccccc12 (centres undefined)	·	·	-6%[59 µM]	18%	·	-8%
CCn1cc(S(=O)(=O)c2cc(C)cc(C)c2)c(=O)c2cc(F)c(N3CCC(C)CC3)cc21	·	-2%	-2%[59 µM]	-2%	·	-23%
CCN(CC)S(=O)(=O)c1ccc2c(c1)nc(SCC(=O)N1CCOCC1)n2-c1ccccc1OC	-1%	?	32µM*	10%	-12%	-11%

Compound activity from PubChem.
